# High-throughput results as filed in PubChem.
# Gal4-VP16 FLuc: inhibits Gal4-VP16 luciferase reporter, ROR gamma counter-screen; Drosophila S2 Gal4-VP16 UAS-luciferase, luminescence, 20 h; Potency, µM (highest dose often 53.6 µM), most hits filed as inhibitors; hit rate 3.5% among 310,000; AID 2546;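 further: Gal4-VP16 expression switched on by copper sulfate through the metallothionein promoter; nearly all actives have a fitted effect of over 50% in size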
# DT40 TDP1 no CPT: qHTS for Inhibitors of human tyrosyl-DNA phosphodiesterase 1 (TDP1): qHTS in cells in absence of CPT. DT40 Tdp1-/- hTDP1 cells, no CPT, ATP luminescence, 48 h. Potency, µM (series often up to 46.2 µM), usual class: inhibitors. hit rate 15% among 420,000. AID 686978, 2013; further: nearly all actives have a fitted effect of over 55% in size
#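 DT40 Tdp1-/-;hTDP1 cells, no CPT (DMSO vehicle only), 400 cells/well; compounds pin-transferred; ≥48 hr, 37 °C; CellTiter-Glo 30 min RT dark, luminescence read.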
# IL1B secr inh: inflammasome signaling inhibition, IL-1 beta readout | AID 743279 | hit rate 4.7% among 360,000 | activity change, % at 57.5 µM | THP-1 LPS/ATP IL-1B secretion, AlphaLISA, 16 h; stronger effect = lower value; in the data active means activity change below about -50%; inconclusive means mostly about -30% to -49%
#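 THP-1 cells pretreated 1 hr with compounds (up to 57.5 uM final), then stimulated with LPS (250 ng/mL final) plus ATP (1.25 mM final); secreted IL-1B measured by AlphaLISA after 16 hr, decreased signal indicating inhibition.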
# RORgamma inh: ROR gamma (mouse) transcription inhibition; Drosophila S2 Gal4-RORgamma UAS-luciferase reporter, 20 h; Potency, µM (doses to about 53.6 µM), actives largely listed as inhibitors; hit rate 5.4% among 310,000; further: nearly all actives have a fitted effect of over 60% in size
# Target sequence (P51450 whole entry, looked up, the tested form may be a part): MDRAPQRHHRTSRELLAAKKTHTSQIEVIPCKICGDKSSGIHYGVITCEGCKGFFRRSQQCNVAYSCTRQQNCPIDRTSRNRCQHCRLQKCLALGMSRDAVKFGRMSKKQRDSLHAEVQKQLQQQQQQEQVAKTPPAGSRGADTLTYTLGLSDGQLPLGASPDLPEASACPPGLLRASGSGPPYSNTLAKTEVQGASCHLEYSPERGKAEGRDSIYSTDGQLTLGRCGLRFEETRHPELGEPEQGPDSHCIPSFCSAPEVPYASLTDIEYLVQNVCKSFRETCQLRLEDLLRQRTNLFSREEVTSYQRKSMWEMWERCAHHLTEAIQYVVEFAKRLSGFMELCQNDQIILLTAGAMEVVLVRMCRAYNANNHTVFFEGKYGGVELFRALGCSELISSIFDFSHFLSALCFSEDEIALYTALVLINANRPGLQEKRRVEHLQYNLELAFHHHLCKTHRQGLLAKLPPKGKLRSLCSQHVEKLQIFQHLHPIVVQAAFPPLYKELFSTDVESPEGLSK
#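 Luminescence from a UAS-regulated Photinus luciferase reporter in stably transfected Drosophila Schneider cells is measured; decreased signal marks ROR gamma inhibition. Fusion expression is induced by 700 uM copper sulfate for 20 hr.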
# LDHA block: LDHA (human) enzyme inhibition; P00338; activity change, % (values are at about 110 or 230 µM); hit rate 0.15% among 480,000; purified LDHA, NADH/diaphorase-resazurin fluorescence; stronger effect = lower value; in the data active means activity change below about -30%; inconclusive means mostly about -25% to -30%
#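 LDH5 2 nM; NADH 0.06 mM, pyruvate 0.2 mM; 200 mM Tris pH 7.4, EDTA, Tween-20; 5 min RT. Detection: diaphorase 0.133 mg/mL + resazurin 37 µM, fluorescence ex540/em590 at 0 and 20 min; normalized to enzyme-free and DMSO wells.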
# DT40 TDP1 CPT: growth inhibition of DT40 Tdp1-/-;hTDP1 cells with camptothecin (screen for TDP1 inhibitors) | hit rate 12% among 420,000 | chicken DT40 Tdp1-/-;hTDP1 cells + 20 nM CPT, ATP luminescence, 48 h | Potency, µM (highest dose often 46.2 µM), usual class: inhibitors; further: nearly all actives have a fitted effect of over 55% in size
#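 Chicken DT40 Tdp1-/- cells complemented with human TDP1, 400 cells/well, exposed to compounds plus 20 nM camptothecin for at least 48 h at 37 C; viability read as ATP content by CellTiter-Glo luminescence.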
# A number is an active result; i = inactive; ? = inconclusive; nt = no result given; ! = repeats disagree; [ ] = remark or other dose. Most compounds without a hit are left out; they make up all but 18% or so of the library. Unless noted, the call rests on the fitted dose curve; in most records, active means well fitted curve in the direction sought with a large enough effect; inconclusive means small, poorly fitted or top-dose-only effect, or another doubt; inactive means no such curve, though single readings can be large; an effect the other way counts as inactive or inconclusive.
SMILES,Gal4-VP16 FLuc,DT40 TDP1 no CPT,IL1B secr inh,RORgamma inh,LDHA block,DT40 TDP1 CPT
CCS(=O)(=O)c1nc(S(=O)(=O)c2ccc(C)cc2)c(NCCCOC)s1,nt,?,nt,nt,i,i
COc1ccc(/C=C2\N=C3CCCCCN3C2=O)cc1,?,i,i,i,i,i
CCCCCCCOc1ccc(C(=O)Oc2ccc(C(C)=O)cc2)cc1,nt,nt,nt,nt,i,nt
CCn1c(SCC(=O)N2CCc3ccccc3C2)nc2sc(C)c(C)c2c1=O,i,20.6µM,i,?,i,?
CC(=O)NC(Cc1c[nH]c2ccccc12)C(=O)N1CCN(S(=O)(=O)c2ccccc2F)CC1 (stereo unspecified),nt,nt,nt,nt,i,nt
COC(=O)c1ccccc1-c1cc(C)cc2c1OC(CNC(=O)c1cc(C)on1)C2 (stereo unspecified),nt,?,nt,nt,nt,i[9.04 µM]
CCSc1nc(N(CCO)CCO)c2sc3c(c2n1)COC(C)(C)C3,nt,nt,nt,nt,i,nt
O=C(CSc1ccc(Cl)cc1)N1CCC(c2nc3ccccc3s2)CC1,i,?,i,i,i,26µM
N#CC(C#N)=C1C(=O)N(CCN2CCCCC2)c2ccccc21,i,18µM,?,i,i,16µM
COc1ccc(N2CCN(CC(=O)c3ccc(O)c(C)c3O)CC2)cc1,i,21µM,i,i,i,?
CC(C)(C)c1ccc(C(=O)Nc2ccc(S(N)(=O)=O)cc2)cc1,i,?,-76.1,i,i,?
Cc1cccc2sc(NNC(=O)c3ccc(S(=O)(=O)N4CC(C)CC(C)C4)cc3)nc12 (stereo unspecified),1.4µM,7.3µM,i,0.71µM,i,13µM
N#CSCC(=O)c1cccc2ccccc12,?,4.6µM,-61,11µM,i,4.6µM
O=C(Nc1nnc(-c2ccccn2)o1)c1ccc(Br)cc1,0.63µM,18µM,i,0.63µM,i,?
CC12CCC(=O)N1C(C(=O)N1CCN(c3ccc(C(F)(F)F)cc3[N+](=O)[O-])CC1)CS2 (stereo unspecified),i,26µM,i,i,i,21µM
Cc1ccc(Nc2nnc(SCc3nnc(C(C)(C)C)o3)s2)cc1,nt,nt,nt,nt,i,nt
CCOC(=O)C1=C(CSc2nc3c(cc2C#N)CN(C)CC3)OC(N)=C(C#N)C1c1ccc(F)cc1 (stereo unspecified),i,?,i,i,i,?
Cc1cc(NC(=O)c2cncc(Br)c2)ccc1NC(=O)c1cc2ccccc2o1,11µM,8.2µM,?,?,i,13µM
CCC(=O)c1ccc(OC(=O)c2ccc(C)c(Br)c2)cc1,nt,nt,nt,nt,i,nt
COCCNC(=O)CSc1nc2ccc(N3CCOCC3)cc2c(=O)n1CCc1ccccc1,?,i,i,3.5µM,i,?
C/C(=N\NC(=O)c1cccs1)c1cccc(C)c1,nt,nt,nt,nt,i,nt
COc1ccc(OC)c(CNC(=O)CSc2c3c(nc4cc(Cl)ccc24)CCCC3)c1,nt,23.1µM,nt,nt,i,16.4µM
O=C(Nc1ccc(N2CCN(C(=O)c3ccccc3)CC2)cc1)c1ccc([N+](=O)[O-])o1,i,1.84µM,-95.5,i,i,2.06µM
COc1ccc(C(=O)c2oc3ccc(NC(=O)c4ccncc4)cc3c2C)cc1,nt,nt,nt,nt,i,nt
Fc1ccc(/C=N/Nc2c(Cl)cc(Cl)cc2Cl)c(F)c1,nt,nt,nt,nt,i,nt
SMILES,Gal4-VP16 FLuc,DT40 TDP1 no CPT,IL1B secr inh,RORgamma inh,LDHA block,DT40 TDP1 CPT
O=C(NCc1ccc2c(c1)OCO2)c1ccc(CS(=O)(=O)c2ccc(Br)cc2)o1,i,?,i,i,i,?
Cc1ccccc1Nc1nn2c(=O)c3ccccc3nc2s1,i,?,i,i,i,?
CN(Cc1ccc(F)cc1)C(=O)c1n[nH]c(=O)c2ccccc12,nt,nt,nt,nt,i,nt
COc1ccc(CCNCC(O)COc2c(C)cccc2C)cc1OC (stereo unspecified),i,?,-67,i,i,i
COc1ccc(C=O)cc1COc1cc(C)cc(C)c1,nt,nt,nt,nt,i,nt
O=C(Nc1ccc2c(c1)OCCO2)c1cc2c(s1)-c1ccc(Cl)cc1S(=O)(=O)C2,nt,nt,nt,nt,i,nt
CCCCOC(=O)c1c(N)n(-c2ccc(OC)cc2OC)c2nc3ccccc3nc12,nt,16.4µM,nt,nt,i,11.6µM
O=Cc1ccc(O)c(O)c1,i,i,-57,i,i,i
Cc1ccc(C2Nc3ccccc3C(=O)N2Cc2ccco2)cc1 (stereo unspecified),i,?,i,i,i,18µM
CCOC(=O)Cn1cc(/C=C2\SC(=O)N(C)C2=O)c2ccccc21,nt,nt,nt,nt,i,nt
O=C(NCc1cccnc1)c1ccc([N+](=O)[O-])o1,i,?,-67,i,i,?
COc1cc(CNC(=O)c2nccnc2N)ccn1,nt,nt,nt,nt,i,nt
Cc1ccc(S(=O)(=O)c2cc3c(cc2NC(=O)COc2ccc(C)cc2C)n(C)c(=O)n3C)cc1,nt,nt,nt,nt,i,nt
O=[N+]([O-])c1nn(-c2ccc(Cl)cc2)n(O)c1=NCc1cccnc1,i,10.3µM,i,i[10 µM],i,8.2µM
COc1cccc(C(=O)N(Cc2nc(-c3cccc(C)c3)no2)C(C)C)c1OC,i,18µM,i,i,i,?
CSc1cccc(NC(=O)c2cnn(-c3ccc(F)cc3)c2-n2cccc2)c1,nt,nt,nt,nt,i,nt
O=C(C[C@H]1C/C=C\C[C@H](Cc2ccc(F)cc2)C(=O)O[C@@H](c2ccccc2)CNC1=O)N[C@@H](CO)Cc1ccccc1,nt,12µM,i,nt,i,21µM
CNc1sc(C(=O)c2ccc(F)cc2)c(N)c1-c1nc2ccccc2s1,?,7.3µM,i,10µM,i,5.2µM
CCOC(=O)C1CCN(C(=O)Cn2ncc3c4ccccc4n(Cc4ccc(F)cc4)c3c2=O)CC1,nt,1.8µM,nt,nt,i,3.3µM
COc1ccc(CNC(=O)CCSc2nc(-c3ccc4c(c3)OCO4)cc(C(F)(F)F)n2)cc1,?,?,i,?,i,i
O=S(=O)(c1ccc(F)cc1)N1CCCN(c2nnnn2-c2ccccc2)CC1,nt,nt,nt,nt,i,nt
O=C(O)c1ccc(/C=C/C(=O)c2ccccc2Cl)cc1,nt,nt,nt,nt,i,nt
Cc1ccc2c(=O)cc(C(=O)Nc3nnc(C(C)C)s3)oc2c1C,nt,nt,nt,nt,i,nt
Cc1ccc(C)c(-n2c(-c3ccco3)n[nH]c2=S)c1,nt,i,i,nt,i,i
CCCc1nc2c3ccccc3ccn2c1CC(C)(C)C,nt,21µM,i,nt,i,9.2µM
